From PubChem
Vaccinia mCherry – qHTS for Stage-Specific Inhibitors of Vaccinia Orthopoxvirus: mCherry Reporter Primary qHTS; actives 0.63% (n = 310,000); AID 720579, 2013; Potency, µM (titrated, usually from 36.5 µM), without a hit: at the top dose activity change, negative = inhibition, hits mostly inhibitors; Vaccinia virus mCherry reporter infection, fluorescence; calls by dose curve; tested in A549 cells; note: potency is the fitted concentration of half-maximal effect; nearly all actives have a fitted effect of over 35% in size
HCMV antiviral – qHTS Assay for inhibitors of the human cytomegalovirus (HCMV); HFF cells, HCMV-luciferase reporter, 72 h; stronger effect = lower value; activity change, negative = inhibition, % at 57.5 µM; actives 4.5% (n = 410,000); in the data active = activity change below about -60%; inconclusive = no clear call, values can overlap the other calls; inactive = above about -39%
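After 16 h attachment at 37C, HFF cells received test compound and HCMV-luciferase (1 PFU/cell); reporter luminescence read 72 h later, data normalized against buffer-only and known inhibitor Salinomycin.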
LASV entry inh – qHTS for Inhibitors of binding or entry into cells for Lassa Virus | Lassa virus pseudotype entry inhibition, cell reporter | Potency, µM (titrated, usually from 37.9 µM), for inactives: at the top dose activity change, negative = inhibition, most hits filed as inhibitors | actives 1.2% (n = 300,000) | AID 540256, 2011; calls by dose curve; tested in HEK293 cells; note: potency is the fitted concentration of half-maximal effect; nearly all actives have a fitted effect of over 50% in size
FMDV antiviral – High Throughput Screening for Foot and Mouth Disease Virus Antivirals | FMDV antiviral cell-based qHTS | Potency, µM (highest dose often 57.9 µM), for the others: top-dose activity change, negative = inhibition, usual class: inhibitors | actives 1.2% (n = 410,000); calls by dose curve; tested in HEK293T cells; note: read-out not given here; potency is the fitted concentration of half-maximal effect; nearly all actives have a fitted effect of over 45% in size
Marburg entry inh – qHTS for inhibitors of binding or entry into cells for Marburg Virus; Marburg virus pseudotyped entry inhibition, cell reporter; Potency, µM (top dose mostly 37.8 µM), inactives show at the top dose activity change, negative = inhibition, hits mostly inhibitors; actives 1.8% (n = 300,000); calls by dose curve; tested in HEK293 cells; note: potency is the fitted concentration of half-maximal effect
VACV Venus inh – qHTS for Stage-Specific Inhibitors of Vaccinia Orthopoxvirus: Venus Reporter Primary qHTS | Vaccinia virus Venus reporter expression, fluorescence | Potency, µM (titrated, usually from 36.5 µM), without a hit: top-dose activity change, negative = inhibition, hits mostly inhibitors | actives 0.46% (n = 330,000) | AID 720580, 2013; calls by dose curve; tested in A549 cells; note: potency is the fitted concentration of half-maximal effect; nearly all actives have a fitted effect of over 30% in size
* marks the source's active call; other numbers are inactive results; i = inactive; ? = inconclusive; · = no result shown; + = active, no number; ! = not active in a repeat; [ ] = another dose, or the depositor's remark. Rows were chosen to be rich in hits. Some 6.5% of all compounds tested hit in one or more screens of this group. % is set by controls: 0 for no effect and ±100 for the full control effect.

SMILES	Vaccinia mCherry	HCMV antiviral	LASV entry inh	FMDV antiviral	Marburg entry inh	VACV Venus inh
O=C(N/N=C/c1ccc(C(F)(F)F)cc1)c1ccncc1	-15.2%	-14.9	-1.1%	33.5%	-8.6%	-18.5%
CCCCS(=O)(=O)c1oc(-c2ccc(F)cc2)nc1S(=O)(=O)c1ccccc1	-19.4%[7.34 µM]	-99.4*	?	31.6µM*	?	-16.7%[7.34 µM]
O=C(CCCc1nc(-c2ccccc2)no1)Nc1cccnc1	-15.7%	-23.7	-10.9%	0.0%	?	-16.6%
Cc1ccc2cc(C=C(C#N)C#N)c(N3CCCCC3)nc2c1	-18.8%	51.5	21.4%	·	-23.4%	-9.5%
C/C(=N\NC(=O)COc1cccc(C)c1)c1ccc2ccccc2c1O	·	-77.2*	·	35.2%	·	·
CC(=O)Nc1ccc(NS(=O)(=O)c2c(C(=O)N3CCC(C)CC3)c(C)n(C)c2C)cc1	-14.1%	?	-10.2%[46.1 µM]	4.3%	·	-4.8%
Cn1c(=N)n(CC(=O)c2ccccc2)c2ccccc21	?	-14.7	7.08µM*	0.1%	2µM*	-1.3%
COc1ccc(OC)c(-c2cc(Cl)c3c(c2)CC(CNC(=O)c2cnn4cccnc24)O3)c1 (centres undefined)	-8.5%	·	·	32.5%	·	1.7%
CC(C)(C)NC[C@H](O)COc1cccc2c1CCCC2=O	-0.1%	-7.1	·	-0.9%	·	-9.4%
COc1cc(NC(=O)CC(C)S(=O)(=O)c2ccc3c(c2)CCN3C(C)=O)cc(OC)c1OC (centres undefined)	-0.9%	0.1	8.2%[46.1 µM]	-19.3%	·	1.8%
CS(=O)(=O)c1ncc(Cl)c(C(=O)Nc2ccc(OC(F)F)cc2)n1	?	·	?	20µM*	?	?
Cc1ccc2[nH]c(=O)c(CN(Cc3ccc4c(c3)OCO4)Cc3nnnn3C3CCCC3)cc2c1	-15.3%	-36.5	3.55µM*	-18.7%	?	-7.8%
Cc1cccc(C(=O)N=c2c(C#N)cc3c(=O)n4cccc(C)c4nc3n2Cc2ccco2)c1	-11.1%	-31.3	2.7%	5.5%	14.1µM*!	-12.1%
O=C1O/C(=C/c2ccccc2)c2ccccc21	-13.0%	5.9	2.1%	82.0%	6.6%	-19.6%
COc1ccc(CNC(=O)COC(=O)c2n[nH]c3ccccc23)cc1OC	·	34.6	?	11.2µM*	?	·
CC(C)N1C/C(=C/c2ccsc2)C(=O)/C(=C/c2ccsc2)C1	-17.9%	-84.6*	3.98µM*	15.8µM*	?	-8.8%
Cc1ccc(OCC(=O)Nc2cccc(C(=O)OCc3cc(=O)n4c(C)csc4n3)c2)cc1	-13.2%	-2.4	?	-19.2%	·	-12.8%
CN1CCN(c2ccccc2NC(=O)c2ccc(-c3cccc(Cl)c3)o2)CC1	?	26.6	-23.7%	?	12.6µM*	?
CC1=Nc2ccccc2N=C(NC(=O)c2ccccc2)C1c1ccc(Cl)cc1 (centres undefined)	-25.1%	-63.0*	?	-16.7%	?	-4.6%
CC(C)C(c1nnnn1Cc1ccc(F)cc1)N1CCN(Cc2ccc3c(c2)OCO3)CC1 (centres undefined)	·	-5.5	?	?	12.6µM*	?
COc1ccc(-c2nn(CC(=O)NCCc3ccccc3)c(=S)n2C)cc1	-22.1%	-95.7*	12.6µM*	19.7%	?	-13.0%
O=C(O)c1cccc(N/N=C/c2ccc(F)c(F)c2)c1	i	32.7	3.98µM*	-32.6%	?	-1.3%
O=C(/C=C/c1ccco1)Nc1cccc(S(=O)(=O)N2CCOCC2)c1	-8.7%	?	-2.9%	-12.2%	?	-17.6%
CCc1ccc(C(=O)C(C)OC(=O)C2COc3ccccc3O2)cc1 (centres undefined)	-15.0%	-98.0*	10.9%	-7.3%	10.9%	-12.4%
Cc1ccccc1N=C1NN=C(c2ccccc2F)CS1	·	51.7	?	-3.4%	14.6µM*	·
SMILES	Vaccinia mCherry	HCMV antiviral	LASV entry inh	FMDV antiviral	Marburg entry inh	VACV Venus inh
O=c1[nH]c2ccc(Cl)cc2c(-c2ccccc2)c1N1CCN(c2ccccn2)CC1	-4.7%	-2.0	?	8.1%	2.31µM*	-18.3%
CCOC(=O)Nc1cc(C(=O)OCC)c(C)nc1C	i	-21.4	-10.7%	-19.5%	3.8%	-4.0%
COc1ccc(NC(=O)c2cc(S(=O)(=O)N3CCCC3)ccc2OC)cc1	i	?	2.7%[46.1 µM]	6.2%	·	-5.8%
N#CN=c1snc(-c2ccccc2)n1-c1ccc(Cl)cc1	5.62µM*	·	·	·	·	3.55µM*
Cc1nn(-c2ccccc2Cl)c(Cl)c1/C=N/Nc1cccc(C(=O)O)c1	-2.6%	150.9	?	7.08µM*	?	-19.0%
CCc1ccc(OCCOCC(O)CN2CCN(Cc3ccc(Cl)cc3)CC2)cc1 (centres undefined)	-6.6%	-29.5	?	-6.5%	?	-24.8%
COc1cc(=O)n2c(c1C(=O)N(C)Cc1nonc1C)CCN(Cc1cccc(Cl)c1)CC2	-8.9%	·	·	-9.8%	·	0.1%
Oc1ccc(N2CCN(C(=S)NCCc3ccccc3)CC2)cc1	3.5%[1.46 µM]	-70.1*	?	65.3%	?	?
COc1ccc(CNC(=O)C2CCCN(S(=O)(=O)N3CCC(C)CC3)C2)c(OC)c1 (centres undefined)	-2.1%	+	-12.4%[46.1 µM]	7.2%	1.4%[46.1 µM]	-19.6%
Cc1cccc(NC(=O)COC(=O)c2ccc(S(=O)(=O)N3CCCCCC3)cc2)c1	-2.6%	-99.2*	-25.6%	-7.1%	2.2%	-25.2%
CC(C)C[C@@H]1CN(CCCC[C@H]2CNC(=O)C(=O)N2CCC2CCCCC2)C(=O)C(=O)N1Cc1ccccc1	1.7%	-19.3	·	23.6%	·	-0.6%
O=C(Nc1cccc2ccccc12)OC1C=CS(=O)(=O)C1 (centres undefined)	11.2µM*	-70.1*	-18.0%	-16.6%	-20.9%	?
C=C1C(=O)O[C@H]2[C@H]1[C@H](OC(=O)/C(C)=C\C)C[C@]1(CO1)[C@@H]1[C@H](OC(C)=O)C=C(C)[C@]21O	i	-17.9	-24.5%[46.1 µM]	0.0%	?	0.7%
ClC(Cl)c1nnc(-c2ccccc2)c(-c2c[nH]c3ccccc23)n1	?	-86.5*	-2.7%	-19.9%	?	?
CCN(CC)C(=O)Cn1c(=O)n(CCCCCC(=O)NCc2ccc3c(c2)OCO3)c(=O)c2sccc21	-9.5%	-19.6	4.7%[46.1 µM]	-2.7%	15.8%[46.1 µM]	-2.9%
COCc1ccc(CN2Cc3cc(Cl)ccc3OC(C)C2)o1 (centres undefined)	-8.3%	·	·	-6.7%	·	-3.4%
Cc1cc(C(=O)Nc2c(C)nn(Cc3ccccc3Cl)c2C)no1	·	-7.4	-7.1%	-2.2%	1.4%	·
O=C(OCc1ccc(F)cc1)c1cccnc1Cl	-0.4%	-60.4*	5.3%	-23.2%	8.8%[46.1 µM]	-12.6%
CC1Cc2cc(S(=O)(=O)N3CCN(c4ccc(Cl)cc4)CC3)ccc2N1C(=O)C1CC1 (centres undefined)	-13.9%	-25.6	?	?	?	-11.1%
COC(=O)[C@@]12Cc3ccccc3[C@H]1C[C@H](C)[C@@H](C)N2C(=O)C(F)(F)F	·	·	·	·	3.2%[14.2 µM]	·
O=C(C[n+]1ccc2ccccc2c1)c1ccc2ccc3ccccc3c2c1	5.0%	-3.3	·	-7.2%	·	-8.1%
O=C(CSc1nnc(-c2ccco2)n1-c1ccccc1)NCC1CCCO1 (centres undefined)	i	-69.0*	-2.0%	-18.9%	9.2%	-11.7%
